Only some compounds are listed: those with a hit (about 4.8% of all), similar ones and a draw of the others.
USP1-UAF1 inh: inhibitors of human USP1/UAF1 deubiquitinase; 390,000 tested, 0.23% active; Potency, µM (doses to about 57.1 µM), for inactives: at the top dose activity change, negative = inhibition, actives largely listed as inhibitors; recombinant USP1/UAF1, Ub-Rhodamine cleavage fluorescence; O94782; further: potency means the concentration at half of the fitted maximal effect; on the % scale 0 is the no-effect control and ±100 the full control effect; nearly all actives have a fitted effect of over 60% in size
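High-throughput fluorogenic screen: 1nM USP1/UAF1 complex, Ub-Rho substrate 150nM final, 50mM HEPES pH 7.8 with 0.5mM EDTA, 0.1 mg/ml BSA, 1mM TCEP and 0.01% Tween-20.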
ATXN viability: viability counter-screen for ATXN expression inhibitors; S2 cells (HEK-293 line with an ATXN2-luciferase reporter) viability, CellTiter-Fluor protease fluorescence, 24 h; Potency, µM (doses to about 56.7 µM), actives largely listed as cytotoxic; 400,000 tested, 0.49% active; AID 651635; further: potency means the concentration at half of the fitted maximal effect; nearly all actives have a fitted effect of over 40% in size
ATXN2 expr inh: ATXN2 expression inhibition. HEK-293 ATXN2-luciferase reporter, luminescence, 24 h. Potency, µM (series often up to 57 µM), inactives show at the highest dose activity change, negative = inhibition, hits mostly inhibitors. 360,000 tested, 0.72% active; further: potency means the concentration at half of the fitted maximal effect; on the % scale 0 is the no-effect control and ±100 the full control effect; nearly all actives have a fitted effect of over 55% in size
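ATXN2-luciferase reporter cells (luciferase flanked by upstream and downstream ATXN2 gene portions) were treated 24 h at 37 °C with compounds at up to 57 uM. SteadyGlo luminescence gave expression; GF-AFC fluorescence gave viability.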
USP2a block: inhibitors of human ubiquitin-specific protease USP2a. 330,000 tested, 0.01% active. AID 463254. USP2 core, Ub-CHOP2 coupled fluorogenic reporter, 485/531. Potency, µM (top dose mostly 38.3 µM), inactives show top-dose activity change, negative = inhibition, usual class: inhibitors. O75604;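 further: potency means the concentration at half of the fitted maximal effect; plate controls were DMSO wells for no effect and full inhibition by NEM control for full effect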
Target sequence (O75604 whole entry, looked up): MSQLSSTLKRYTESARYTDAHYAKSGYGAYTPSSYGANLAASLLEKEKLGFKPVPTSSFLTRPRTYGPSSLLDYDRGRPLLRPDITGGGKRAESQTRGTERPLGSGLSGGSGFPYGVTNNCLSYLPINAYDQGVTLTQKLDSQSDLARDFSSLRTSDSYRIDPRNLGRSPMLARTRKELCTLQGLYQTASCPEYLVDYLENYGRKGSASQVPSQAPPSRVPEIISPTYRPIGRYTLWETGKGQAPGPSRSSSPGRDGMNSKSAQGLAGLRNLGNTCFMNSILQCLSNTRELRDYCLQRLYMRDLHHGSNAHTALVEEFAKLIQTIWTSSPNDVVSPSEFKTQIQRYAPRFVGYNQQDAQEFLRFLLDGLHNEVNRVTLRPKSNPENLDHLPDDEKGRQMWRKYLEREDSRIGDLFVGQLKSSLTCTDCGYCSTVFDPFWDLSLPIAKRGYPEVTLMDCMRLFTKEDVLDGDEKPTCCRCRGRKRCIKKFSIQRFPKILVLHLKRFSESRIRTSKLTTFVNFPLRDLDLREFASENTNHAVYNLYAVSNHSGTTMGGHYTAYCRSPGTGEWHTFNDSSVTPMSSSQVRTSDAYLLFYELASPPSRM
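Cell-free coupled assay: 10nM USP2 core preincubated 30min RT with compound in Tris-HCl pH 8.0/CaCl2/CHAPS buffer, then 25nM Ub-CHOP2 and 25nM reporter substrate; fluorescence (Ex 485/Em 531) read after 60min RT, normalized to NEM inhibition, concentration-response curves fitted.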
IL1B secr inh: inflammasome signaling inhibition, IL-1 beta readout; AID 743279; activity change, % at 57.5 µM; THP-1 LPS/ATP IL-1B secretion, AlphaLISA, 16 h; stronger effect = lower value; 360,000 tested, 4.7% active; in the data active means activity change below about -50%; inconclusive means mostly about -30% to -49%; further: on the % scale 0 is the no-effect control and ±100 the full control effect
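THP-1 cells pretreated 1 hr with compounds (up to 57.5 uM final), then stimulated with LPS (250 ng/mL final) plus ATP (1.25 mM final); secreted IL-1B measured by AlphaLISA after 16 hr, decreased signal indicating inhibition.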
The depositor's hits bear a star. Unless noted, the call rests on the fitted dose curve; in most records, active means well fitted curve in the direction sought with a large enough effect; inconclusive means small, poorly fitted or top-dose-only effect, or another doubt; inactive means no such curve, though single readings can be large; an effect the other way counts as inactive or inconclusive.

How did C=CCNC(=O)c1onc(CSc2cccc(C)c2)c1C(=O)O do in these assays?
USP1-UAF1 inh: -23%; ATXN viability: inactive; ATXN2 expr inh: 10%; USP2a block: 0%; IL1B secr inh: 6

What do the screens show for `N#Cc1nc(COc2ccccc2)oc1N1CCC(Cc2ccccc2)CC1`?
USP1-UAF1 inh: -10%; ATXN viability: inactive; ATXN2 expr inh: 0%; USP2a block: -6%; IL1B secr inh: -55*

How did COc1cc(/C=C/C(=O)c2ccc(NS(=O)(=O)c3ccc(C)cc3)cc2)ccc1OC(F)F do in these assays?
USP1-UAF1 inh: -20%; ATXN viability: inconclusive; ATXN2 expr inh: inconclusive; USP2a block: -13%; IL1B secr inh: -93*

What do the screens show for `CN(C)CCCN(C(=O)c1ccc(S(=O)(=O)N(C)C)cc1)c1nc2cc3c(cc2s1)OCO3`?
USP1-UAF1 inh: -10%; ATXN viability: inactive; ATXN2 expr inh: -31%; USP2a block: 0%; IL1B secr inh: -24

What do the screens show for `O=C1/C(=C/c2ccco2)SC(=S)N1CCC(=O)N1CCCCC1CCO` (centres undefined)?
USP1-UAF1 inh: inconclusive; USP2a block: 1%; IL1B secr inh: -76*

How did CC(OC(=O)/C=C/c1ccc2ccccc2n1)C(=O)NCc1ccccc1 (centres undefined) do in these assays?
USP1-UAF1 inh: -4%; ATXN viability: inactive; ATXN2 expr inh: 9%; USP2a block: 0%; IL1B secr inh: -75*

Results for COc1cccc(/C=N/Nc2nccnc2Cl)c1O ?
USP1-UAF1 inh: -12%; ATXN viability: inconclusive; ATXN2 expr inh: 5.6µM*; USP2a block: 0%; IL1B secr inh: 111

Results for Cc1cccc(C)c1NC(=O)C1(C)CSCC(=O)N1CCc1ccccc1F (centres undefined) ?
IL1B secr inh: -23

Results for CCn1c(=O)c(C(=O)CN(C)Cc2ccc(F)cc2)c(N)n(Cc2ccccc2)c1=O ?
USP1-UAF1 inh: 4%; ATXN viability: inactive; ATXN2 expr inh: -7%; USP2a block: 0%; IL1B secr inh: -63*

Results for COc1cc(/C=C(/C(=O)c2cccs2)c2nc3ccccc3[nH]2)cc(OC)c1O ?
USP1-UAF1 inh: inconclusive; ATXN viability: inconclusive; ATXN2 expr inh: inconclusive; USP2a block: 1%; IL1B secr inh: -98*

How did COc1cc(C(=O)Nc2ccc3nc(N4CCN(C)CC4)cc(C)c3c2)cc(OC)c1OC do in these assays?
USP1-UAF1 inh: -9%; ATXN viability: inactive; ATXN2 expr inh: 8%; USP2a block: 0%; IL1B secr inh: -5

Results for Cn1c(SCC(=O)NNC(=O)c2ccccc2)nnc1C1CC1 ?
USP1-UAF1 inh: -22%; ATXN viability: inactive; ATXN2 expr inh: 2%; USP2a block: 6%; IL1B secr inh: 7

Results for Cc1noc(NS(=O)(=O)c2ccc(NC(=O)c3ccccc3NS(=O)(=O)c3ccc(F)cc3)cc2)c1C ?
USP1-UAF1 inh: inconclusive; ATXN viability: inactive; ATXN2 expr inh: 4%; USP2a block: 3%; IL1B secr inh: 27

What do the screens show for `CCn1c(Cc2ccc(OC)cc2)nc2ccccc21`?
USP1-UAF1 inh: 2%; ATXN viability: inactive; ATXN2 expr inh: -5%; USP2a block: -1%; IL1B secr inh: -51*

What do the screens show for `O=Cc1cccc(Oc2ncccn2)c1`?
USP1-UAF1 inh: -16%; ATXN viability: inactive; ATXN2 expr inh: 4%; USP2a block: 2%; IL1B secr inh: 28

Results for O=C(/C=C/c1ccc(Br)cc1)N1CCN(Cc2ccccc2)CC1 ?
USP1-UAF1 inh: -18%; ATXN viability: inactive; ATXN2 expr inh: -5%; IL1B secr inh: -81*

What do the screens show for `Cc1ccc(C)c(NC(=O)NCCN2CCCCC2)c1`?
USP1-UAF1 inh: -2%; ATXN viability: inactive; ATXN2 expr inh: 1%; USP2a block: 2%; IL1B secr inh: -7

How did Cc1cccn2c(=O)c(C=O)c(Cl)nc12 do in these assays?
USP1-UAF1 inh: 1%; ATXN viability: inconclusive; ATXN2 expr inh: inconclusive; USP2a block: 2%; IL1B secr inh: -96*

Results for COc1ccc(CNC(=O)C(=O)NCC(c2cccs2)S(=O)(=O)c2ccc(C)cc2)cc1 (centres undefined) ?
USP1-UAF1 inh: -19%; ATXN viability: inactive; ATXN2 expr inh: 4%

Bioassay records deposited in PubChem by National Center for Advancing Translational Sciences (NCATS).
